Source: PubChem BioAssay (National Center for Advancing Translational Sciences (NCATS))
KCNH2 3.1 block: blocks the human KCNH2 3.1 channel isoform. U2OS KCNH2 3.1, thallium flux FluxOr; hits give low values. 340,000 compounds, 0.95% hits. activity change, % (tested at about 1.8 µM). AID 720553;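 active = maximum activity change below -70%; inconclusive = maximum activity change from -70% to -50%; inactive = maximum activity change above -50%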;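 note: thallium influx rate constant from kinetic fluorescence after stimulation buffer; % is set by controls: 0 for no effect and ±100 for the full control effect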
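Kinetic fluorescence (2 min after stimulation buffer) measures Tl+ influx through KCNH2 3.1 expressed by viral transduction in U2OS cells; the rate constant is normalized against DMSO controls serving as positive and negative references.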
RXFP1 antag: antagonists of human relaxin receptor RXFP1. 350,000 compounds, 0.59% hits. HEK293-RXFP1, relaxin-stimulated cAMP HTRF, 30 min; hits give low values. activity change, negative = inhibition, % at 57.5 µM;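 active = activity change of -60% or lower, but not beyond a set lower limit; inconclusive = change between -60% and -40%, or beyond the set limit; inactive = change above -40%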; note: % is set by controls: 0 for no effect and ±100 for the full control effect
GRP78 ERSR act: inducers of ER stress response in human glioma cells | U87-MG GRP78 promoter luciferase reporter, 16 h | 420,000 compounds, 0.02% hits | Potency, µM, for inactives: top-dose activation, most hits filed as activators; note: potency is the fitted concentration of half-maximal effect; series mostly up to about 76 µM; % of control where 0% means no effect; nearly all actives have a fitted effect of over 35% in size
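ERSR induction read as luciferase luminescence (Bright-Glo, 10 min at room temperature) in stably transfected human U87-MG glioma cells exposed to compounds for 16 h, using GRP78 as sensor.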
RXFP1 ag: RXFP1 (human) receptor agonism; Q9HBX9; HEK293T-RXFP1 cAMP TR-FRET, 30 min; response scale: percent of porcine relaxin response, buffer zero; Potency, µM (doses to about 57.5 µM), without a hit: at the top dose activation, actives largely listed as activators; 370,000 compounds, 0.3% hits; note: potency is the fitted concentration of half-maximal effect; % is set by controls: 0 for no effect and ±100 for the full control effect; nearly all actives have a fitted effect of over 60% in size
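HEK293 cells stably expressing RXFP1, treated 30 min at 37C with compounds plus PDE4 inhibitor Ro 20174; cAMP measured by HTRF TR-FRET. Normalized to buffer and 29 nM porcine relaxin; EC50 by Hill fit.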
hERG WT inh: inhibitors of human wildtype KCNH2 potassium channel; Q12809; U2OS, BacMam KCNH2, thallium flux FluxOr; hits give low values; activity change, % at 1.84 µM; 340,000 compounds, 0.37% hits;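 active = maximum activity change below -70%; inconclusive = maximum activity change between -70% and -50%; inactive = maximum activity change above -50%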; note: % is set by controls: 0 for no effect and ±100 for the full control effect
Target sequence (Q12809 whole entry, looked up): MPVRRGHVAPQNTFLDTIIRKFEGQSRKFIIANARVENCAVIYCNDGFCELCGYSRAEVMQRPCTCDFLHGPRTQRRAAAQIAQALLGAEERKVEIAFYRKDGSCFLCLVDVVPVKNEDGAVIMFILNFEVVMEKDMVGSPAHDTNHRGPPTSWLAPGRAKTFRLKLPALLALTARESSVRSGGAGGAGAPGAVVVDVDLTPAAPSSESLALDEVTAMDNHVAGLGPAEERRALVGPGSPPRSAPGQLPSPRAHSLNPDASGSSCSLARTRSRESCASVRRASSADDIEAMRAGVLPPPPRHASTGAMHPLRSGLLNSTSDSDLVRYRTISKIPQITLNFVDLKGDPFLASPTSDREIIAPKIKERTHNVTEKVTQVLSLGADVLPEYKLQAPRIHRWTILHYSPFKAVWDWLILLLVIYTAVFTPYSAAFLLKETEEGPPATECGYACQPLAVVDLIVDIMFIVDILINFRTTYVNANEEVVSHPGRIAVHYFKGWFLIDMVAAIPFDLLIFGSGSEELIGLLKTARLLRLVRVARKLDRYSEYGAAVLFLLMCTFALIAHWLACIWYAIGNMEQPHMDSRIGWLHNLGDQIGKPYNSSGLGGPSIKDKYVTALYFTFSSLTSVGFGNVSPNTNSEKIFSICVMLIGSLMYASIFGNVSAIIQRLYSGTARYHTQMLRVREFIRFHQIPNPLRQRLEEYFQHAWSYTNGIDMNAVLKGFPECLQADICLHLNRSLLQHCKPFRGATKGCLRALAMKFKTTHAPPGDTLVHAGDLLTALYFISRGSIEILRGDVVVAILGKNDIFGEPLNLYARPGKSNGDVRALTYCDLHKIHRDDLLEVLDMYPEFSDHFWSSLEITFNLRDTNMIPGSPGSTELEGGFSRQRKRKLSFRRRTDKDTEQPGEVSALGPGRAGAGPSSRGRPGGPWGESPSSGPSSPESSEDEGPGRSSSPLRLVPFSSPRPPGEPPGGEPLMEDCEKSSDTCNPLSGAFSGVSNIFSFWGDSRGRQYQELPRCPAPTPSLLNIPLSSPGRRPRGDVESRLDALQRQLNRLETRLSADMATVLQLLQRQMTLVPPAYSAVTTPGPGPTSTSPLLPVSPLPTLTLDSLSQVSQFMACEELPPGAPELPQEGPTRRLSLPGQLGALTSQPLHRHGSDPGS
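U2OS cells were transduced with wild-type KCNH2 virus (2.03 x 10^8 / mL) for 4 h at room temperature, then cultured overnight at 37 C. Thallium flux was read with FluxOr dye. Rate constants were normalized to DMSO controls.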
PTHR1 agonist: activates the human parathyroid hormone receptor PTHR1. Q03431. HEK293 GP2 PTHR1 cells, GloSensor cAMP luminescence, 1 h. Potency, µM (doses to about 115 µM), for the others: at the highest dose activation, actives largely listed as activators. 410,000 compounds, 0.075% hits. AID 743266; note: potency is the fitted concentration of half-maximal effect; nearly all actives have a fitted effect of over 55% in size
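HEK-293-derived GP2 cells expressing PTHR1 and a GloSensor cAMP reporter, 3,000/well, plated overnight, given luciferin plus IBMX (each 0.5 mM as added) for 1 h at 37 °C, then compound for 1 h at 37 °C. Luminescence was read after 15 min at room temperature.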
Starred values were filed as active, the others as inactive; i = inactive; ? = inconclusive; . = no result given; ! = not active in a repeat; [ ] = remark or other dose. Shown are actives, neighbours in structure and some others; about 1.4% of the full set was active somewhere. Unless noted, calls come from the whole dose curve; as a rule, active = well fitted curve in the direction sought with a large enough effect; inconclusive = small, poorly fitted or top-dose-only effect, or another doubt; inactive = no such curve, though single readings can be large; an effect the other way counts as inactive or inconclusive.

SMILES	KCNH2 3.1 block	RXFP1 antag	GRP78 ERSR act	RXFP1 ag	hERG WT inh	PTHR1 agonist
COc1cccc(C(=O)Oc2ccc(/C=N/NC(=O)c3ccncc3)cc2OC)c1	15.0	-9.9	-4.5%	-1.5%	10.4	-29.8%
COc1ccc(CC(O)CC2c3c(cc4c(c3OC)OCO4)CCN2C)cc1 (stereo unspecified)	-97.0*	-0.8	-1.9%	1.9%	-0.7	-18.1%
COc1cc(S(=O)(=O)Nc2ccccc2C)ccc1NC(=O)c1ccncc1	12.8	-3.2	-2.4%	4.0%	-1.8	i
CC(=O)C1=C(c2ccc(Cl)c(Cl)c2)N(C(C)=O)n2c(C)nnc2S1	.	-84.4*	?	5.1%	.	i
Cc1ccc(-n2ncc3c2CCCC3NC(=O)c2csnn2)cc1C (stereo unspecified)	7.4	-4.6	-3.9%	-3.7%	-89.3*	-13.8%
Cc1ccc(Nc2nnc(SCC(=O)NCC3CCCO3)s2)cc1 (stereo unspecified)	16.0	-8.5	-1.4%	.	-3.1	8.5%
O=C(Nc1ccc(S(=O)(=O)NCc2ccccc2)cc1)C1CCCCC1	-71.9*	5.7	-4.0%	2.2%	5.2	-17.0%
Cc1ccc(CNS(=O)(=O)c2ccc(Br)s2)cc1	9.4	-12.2	-3.8%	1.8%	-2.4	i
CCOC(=O)c1ccc(NC(=O)c2nc[nH]c2C(=O)NCCCCNC(=O)c2[nH]cnc2C(=O)Nc2ccc(C(=O)OCC)cc2)cc1	.	.	-6.5%	-1.5%	.	i
CN(C)CCCn1c(N)c(S(=O)(=O)c2ccccc2)c2nc3ccccc3nc21	6.1	-9.9	-10.5%	6.0%	15.4	-24.7%
C(=N\Nc1nc(Nc2ccccc2)nc(Nc2ccccc2)n1)/c1cccnc1	-21.4	-3.9	0.0%	-0.1%	5.1	-12.9%
S=c1[nH]nc(CSCCOc2ccccc2)o1	0.6	-14.2	-5.0%	-1.7%	-2.0	-15.4%
O=C(Nc1nc2ccsc2c(=O)s1)c1ccc(Cl)cc1	3.2	2.7	4.4%	12.6µM*	1.7	-28.3%
CCOC(=O)/C(C#N)=C\c1cc(C)n(-c2ccccc2)c1C	-0.7	-24.3	-4.4%	2.1%	-6.7	-31.6%
Cc1cc(=O)[nH]c(SCC(=O)NCC2CCCO2)n1 (stereo unspecified)	-20.2	9.4	6.6%	0.4%	-234.6*	i
O=C(CSc1nc(O)c(C2CCCCC2)c(=O)[nH]1)NCC1CCCO1 (stereo unspecified)	2.0	13.6	-2.6%	-0.8%	-4.0	i
O=C(Nc1cc(N2CCOCC2)ncn1)c1ccccc1	-17.2	-11.3	35.5µM*	2.9%	0.1	i
Cc1ccc(NC(=S)NCCc2c[nH]c3ccccc23)c(C)c1	-90.8*	0.4	-0.8%	3.2%	22.0	-25.9%
Cc1ccc(-c2csc(NS(=O)(=O)c3cccc(F)c3)n2)o1	-5.2	-75.1*	-1.5%	.	-10.2	i
COc1ccc(S(=O)(=O)N2CCCCC2)cc1C(=O)N1CCCC1	-11.2	-2.7	-2.5%	-2.9%	-70.1*	i
CCN(CC)c1ccc2cc(-c3nnc(-c4ccccc4)o3)c(=O)oc2c1	-40.6	-6.7	1.9%	-0.4%	-96.0*	-23.2%
O=[N+]([O-])c1cccc(COc2ncnc3cc([N+](=O)[O-])ccc23)c1	-12.4	35.7	-3.1%	28.2µM*	2.3	-6.0%
CCCCNC(=O)CSc1nc2cc3c(cc2c(=O)n1CCCC(=O)NCCc1ccc(OC)c(OC)c1)OCO3	-32.4	-75.9*!	-1.5%	0.9%	-8.1	11.9%
C=CCOc1ccc(/C=N/NC(=O)c2cc3c(OC)cc(OC)cc3[nH]2)cc1	-1.0	-4.1	-0.6%	0.6%	-5.3	i
CCOc1ccc(CN2CCN(Cc3cccn3-c3cccnc3)CC2CCO)cc1 (stereo unspecified)	9.1	-8.4	-2.4%	0.2%	-45.5	i
SMILES	KCNH2 3.1 block	RXFP1 antag	GRP78 ERSR act	RXFP1 ag	hERG WT inh	PTHR1 agonist
COc1ccccc1NC(=O)c1sc(NC(=O)c2ccco2)c(C#N)c1C	13.1	26.2	-3.1%	7.9%	-1.5	i
O=C(COC(=O)CNS(=O)(=O)c1ccc(Br)cc1Cl)NC1CCCC1	6.4	-93.0*	-2.5%	0.5%	-9.5	?
COC(=O)c1ccccc1NC(=O)CN1CCOCC1	-1.5	4.4	-4.9%	-3.0%	0.2	-21.5%
CN(C)S(=O)(=O)c1cccc(COc2ncnc3c(Cl)cc(Cl)cc23)c1	6.8	11.9	-0.1%	15.8µM*	16.4	-20.7%
COC(=O)c1cc(S(=O)(=O)N2CCN(c3ccccc3F)CC2)c[nH]1	-78.7*	-1.4	-1.9%	-0.6%	7.7	-11.2%
O=C(C1CCN(CCCc2ccccc2)CC1)N(CCc1ccccc1)Cc1ccccc1	-110.4*	-9.3	-4.6%	3.1%	-88.6*	-15.7%
CCN(C[C@H]1N[C@@](CC)(C(=O)OC)[C@H]2C(=O)N(Cc3ccccc3)C(=O)[C@@H]12)S(=O)(=O)c1ccc(OC(F)(F)F)cc1	-13.3	.	1.2%	.	-276.9*	-12.0%
O=C(NCc1ccco1)c1cnn2c1NC(c1ccc(Br)cc1)CC2C(F)(F)F (stereo unspecified)	-0.2	-13.0	7.6%	-0.1%	-71.2*	-15.2%
COCCn1nnnc1C(c1ccc(C)cc1)N1CCN(Cc2ccc3c(c2)OCO3)CC1 (stereo unspecified)	-23.8	8.0	-2.5%	0.4%	-16.1	-4.4%
COc1cc(-c2[nH]ncc2CN2CCSCC2)cc(OC)c1OC	-1.5	-8.1	-5.4%	8.3%	-11.7	i
COc1cccc(OCCn2cc(C(C)=O)c3ccccc32)c1	-45.0	-5.3	-2.6%	0.3%	-23.4	-41.3%
Cc1c(NC2=NC3(CCCCC3)Cc3ccccc32)c(=O)n(C)n1-c1ccccc1	-194.2*	-3.4	-9.5%	0.4%	-171.6*	i
CCOc1ccc(CN2CCN(Cc3cccc4nonc34)CC2CCO)cc1 (stereo unspecified)	-115.7*	-24.0	-0.4%	-0.6%	-76.7*	i
COc1cccc(CN2CCc3ccc(NC(=O)CCc4ccc(C)cc4)cc3C2)c1O	-81.3*	5.7	-3.8%	1.4%	24.7	-31.6%
COc1cc(C(C)=O)ccc1OCC(O)CN1CCN(c2ccc(C)cc2C)CC1 (stereo unspecified)	-9.8	-16.7	1.2%	0.1%	4.0	-30.9%
Cc1ccc(N(Cc2cccs2)C(=O)COc2cccc(C)c2)cc1	.	.	0.0%	2.1%	.	-31.2%
O=C(Nc1ccc(C(F)(F)F)cn1)Nc1cccs1	-1.0	-0.7	-1.5%	0.5%	0.9	i
Cc1ccc(S(=O)(=O)NC(=O)Nc2cc(C)no2)cc1	0.3	-2.2	-4.5%	-0.5%	-4.1	-14.5%
N#CC1=C(SCC(=O)c2ccc(Br)cc2)NC2=C(C(=O)CCC2)C1c1ccco1 (stereo unspecified)	-9.6	-2.6	-6.9%	0.1%	-8.2	-17.2%[57.5 µM]
Cc1ccc(CN(Cc2ccco2)C(=O)COc2ccc(C(C)C)cc2)cc1	.	-31.5	-1.4%	0.5%	.	-89.1%
CN(C)S(=O)(=O)c1cccc(COC(=O)c2ccc(Cl)cc2O)c1	3.0	5.8	-2.8%	-2.0%	-3.6	-89.2%
